Experimental data: PubChem BioAssay (NCATS)

Assay: Cell Proliferation Assay against the TMD8 Cell Line (AID 651645);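 note: cells exposed to compound for 48 h before reading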
Conditions: TMD8 DLBCL cell line proliferation/viability; at 46.1 µM (top of the series) unless noted
Excerpt: One class of targeted therapeutics showing early clinical success in killing of ABC DLBCL lines are small molecule inhibitors of the Bruton tyrosine kinase (BTK) 11.
Prior to any combination assays, using an NCATS developed oncology compound library called the Mechanism of Interrogation Plate (MIPE), two well studied ABC DLBCL lines (TMD8 and HBL1) were screened using a cell viability assay (CellTiterGlo) and a 12-point titration series for each single agent. These initial experiments offered insight into the concentration range that offered the best coverage of activity and non-activity to assure relevant data is generated. In addition to the viability signature associated with this library, we examined the apoptotic response of each agent versus the TMD8 line as judged by caspase 3/7 activation. Activity was assayed at both 8 and 16 hour time-points to gain an appreciation of which agents induced an apoptotic response in a reasonable timeframe from a therapeutic exposure perspective. MIPE was also assayed for single agent viability in a human mesenchymal stem cell (hMSC) line as a surrogate of each library member's potential therapeutic index.
A total of 500 log growing TMD8 cells are seeded per well in 5 uL of a RPMI with glutamine (or Glutamax), without phenol red plus 5% FBS and 1X Pen/Strep into 1536 -solid white high base tissue culture treated Greiner One Bio Plates (789173-F) using a multidrop combi dispenser and a small sterile cassette. Compounds and controls totaling 23nL per well (negative control DMSO and positive control 9.2 uM Bortezomib-final) are immediately added to the plates using a 1536 head pin tool from Kalypsys. The plates are then covered with stainless steel gasket lids from Kalypsys and incubated for 48 hours at 37C under 95% relative humidity with 5% CO2. After 48 hours, the plates are removed and allowed to reach room temperature before 3 uL of Cell Titer Glo reagent (Promega) is added using an Aurora Flying Reagent Dispenser Bioraptor. The plates are then spun at 1000 rpms to remove bubbles and incubated for 15 minutes at room temperature before read on a ViewLux using a luminescent filter with a 10 second exposure. The relative luciferase units are used to calculated percent activity using DMSO as 100% and Bortezomib as 0%.

| SMILES | viability (% of control) |
| --- | --- |
| Cc1nc(Nc2ncc(C(=O)Nc3c(C)cccc3Cl)s2)cc(N2CCN(CCO)CC2)n1 | 8.11% |
| S=c1nc[nH]c2nc[nH]c12 | 39.5% [at 92.2 µM] |
| C[C@@H](N)C1CCC(C(=O)Nc2ccncc2)CC1 (some centres not stated) | 91.3% |
| Nc1cccc2c1CN(C1CCC(=O)NC1=O)C2=O (configuration not stated) | 102% [at 92.2 µM] |
| Cc1ccc(NC(=O)c2ccc(CN3CCN(C)CC3)cc2)cc1Nc1nccc(-c2cccnc2)n1 | 48.3% |
| CC(C)C[C@H](NC(=O)[C@H](Cc1ccccc1)NC(=O)c1cnccn1)B(O)O | 1.72% |
| COc1cc2c(N3CCN(C(=O)Nc4ccc(OC(C)C)cc4)CC3)ncnc2cc1OCCCN1CCCCC1 | 19.9% |
| Nc1nc(Cl)nc2c1ncn2[C@H]1C[C@H](O)[C@@H](CO)O1 | -0.421% [at 92.2 µM] |
| Cc1ccc(Nc2nccc(N(C)c3ccc4c(C)n(C)nc4c3)n2)cc1S(N)(=O)=O | 13.2% |
| Cc1cccc(C#Cc2ccccc2)n1 | 116% |
| Cc1cccc(-c2[nH]ncc2-c2ccc3ncccc3n2)n1 | 76.5% [at 92.2 µM] |
| CC(C)c1ccc2c(c1)c(SC(C)(C)C)c(CC(C)(C)C(=O)O)n2Cc1ccc(Cl)cc1 | 9.44% |
| CCN(CC)CCOc1ccc(Nc2ncc3cc(-c4c(Cl)cccc4Cl)c(=O)n(C)c3n2)cc1 | 0.582% |
| CCOC(=O)C1=C(O)C(=O)N(Cc2ccccc2)C1 | 104% |
| COc1cc(Nc2c(C#N)cnc3cc(OCCCN4CCN(C)CC4)c(OC)cc23)c(Cl)cc1Cl | 4.66% |
| CCOC(=O)C(C)Oc1cccc2c(=O)n(CC(=O)Nc3ccc4c(c3)OCCO4)ccc12 (configuration not stated) | 109% |
| CCN(CCO)CCCC(C)Nc1ccnc2cc(Cl)ccc12 (configuration not stated) | 114% |
